Source: PubChem
An excerpt weighted towards active compounds, which were near 1.2% of everything screened.
NSD2 inh – blocks human histone methyltransferase NSD2 | O96028 | NSD2 peptide methylation, AlphaScreen, 120 min | inhibition, % at 12.5 µM | 310,000 compounds, 0.54% hits | AID 743445; in the data active = inhibition above about 50%
N-glyco inh – blocks N-linked glycosylation in D54 reporter cells; 360,000 compounds, 0.23% hits; D54 ERlucT glycosylation luciferase reporter, 24 h; percent of 100 nM tunicamycin response; reporter increase, % at 12.5 µM; AID 588692;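 active = mean luciferase reporter signal, scaled so untreated is 0 and the glycosylation-blocking control 100, at or above a set limit in every replicate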;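 also: luciferase carries N-glycosylation sites so blocking glycosylation raises the light; 0% = median of neutral control wells and 100% = median of 100 nM tunicamycin wells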
Casp6 inh – inhibitors of human caspase-6. P55212. purified caspase-6, Z-VEID-R110 cleavage fluorescence. inhibition, % at 12.5 µM. 350,000 compounds, 0.53% hits;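 active = mean inhibition across replicates at least about 35%, with every replicate also reaching that limit, limit read from the data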;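 also: 0% = median of neutral control wells and 100% = no fluorescence left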
Target sequence (P55212 24-179 limits assumed): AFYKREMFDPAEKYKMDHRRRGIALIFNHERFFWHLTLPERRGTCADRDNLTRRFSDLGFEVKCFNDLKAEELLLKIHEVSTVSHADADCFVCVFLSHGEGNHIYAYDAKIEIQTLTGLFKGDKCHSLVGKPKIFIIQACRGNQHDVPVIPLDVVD
Target sequence (P55212 194-293 limits assumed): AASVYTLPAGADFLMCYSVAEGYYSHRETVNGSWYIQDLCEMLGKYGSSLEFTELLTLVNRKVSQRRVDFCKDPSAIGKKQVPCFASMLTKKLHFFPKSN
RAD54 branch – RAD54 (human) branch migration inhibition; Q92698; RAD54 Holliday junction branch migration, FAM/BHQ fluorescence; inhibition, % at 10.4 µM; 360,000 compounds, 0.14% hits;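 active = mean normalized replicate activity at least 40 and at least half of replicates scoring 40 or more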;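 also: 0% = median of neutral control wells and 100% = median of positive control wells; inhibitors cause a drop in the FAM fluorescence signal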
RAD52 anneal inh – inhibitors of human RAD52 DNA annealing; P43351; recombinant RAD52 DNA annealing, FRET fluorescence; inhibition, % at 18.7 µM; 360,000 compounds, 0.46% hits;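 active = every replicate showing at least 50% inhibition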
Alpha artifact – interferes with AlphaScreen signal, flagging NSD2 false positives; shares compounds with NSD2 inh; AC35, µM (highest dose often 10 µM), for inactives: at the highest dose activity change, negative = signal loss; 1,500 compounds, 9.4% hits; AlphaScreen artifact counterscreen, preloaded methylated H4 peptide; call rule not given here
Starred values were filed as active, the others as inactive; · = no result shown.

SMILES	NSD2 inh	N-glyco inh	Casp6 inh	RAD54 branch	RAD52 anneal inh	Alpha artifact
COC(=O)[C@H]1[C@H](CO)[C@H]2Cn3c(ccc(C4=CCCCC4)c3=O)[C@@H]1N2Cc1ccccc1OC	·	·	0.4	·	-9.9	·
CCN1C[C@]2(CO)CC[C@H](OC)[C@@]34C2[C@H](OC)[C@@](O)(C13)[C@@]1(O)C[C@H](OC)[C@H]2C[C@@H]4[C@@H]1[C@H]2OC	56.6*	0.9	2.6	3.4	-13.3	-0.4%
CN1C(=O)/C(=C\c2ccc(Br)s2)C(=O)NC1=S	3.0	6.4	11.4	-18.2	-491.2	·
CCCNC(=O)N1[C@@H]2c3ccc(-c4cccc(C(=O)N(C)C)c4)c(=O)n3C[C@H]1[C@H](CO)[C@H]2C(=O)O	·	·	-0.2	·	5.9	·
CN1C(=O)NC(=O)/C(=C/c2ccc([N+](=O)[O-])o2)C1=O	59.5*	·	55.6*	·	-69.9	-2.7%
CC1(C)CC(=O)C2=C(C1)NC(=O)C21C(C(=O)OC(C)(C)C)=C(N)Oc2ccc(Br)cc21 (configuration not stated)	62.2*	-1.7	3.3	5.8	-9.3	-4.9%
CN1CCN(c2ncnc3c2cnn3C)CC1	76.4*	0.2	-0.4	-1.2	2.8	-3.7%
O=C1NC(=S)NC(=O)C1=Cc1ccc(Br)s1	52.1*	7.5	25.5	-19.3	-336.1	-5.0%
CC(C)n1c(=O)c(C=Nc2ccc(S(N)(=O)=O)cc2)c(O)n(Cc2ccco2)c1=O	67.5*	2.5	12.1	·	-119.8	-4.2%
Cn1c(O)c(/C=C/C=Nc2ccccc2)c(=O)n(C)c1=S	54.9*	1.4	·	·	·	-4.6%
O=C1NC(=O)C(=Cc2ccc(SC3CCCCC3)o2)C(=O)N1	62.3*	8.2	66.6*	·	-53.1	0.8%
CCCCn1c(=O)c(C=Nc2ccc(Cl)cc2)c(O)n(Cc2ccco2)c1=O	·	-2.6	3.0	·	-81.9	·
